Values joined by “and” are separate entries in the source; they are usually repeats but may differ in a detail not shown here. Equal entries are not always repeated. Inconclusive results are not listed. Where a call stands in place of a potency, no number is given. Where a structure was tested more than once in an assay, its records may differ in their call. Active and inactive are the calls of the source. Unless noted, calls come from the whole dose curve; as a rule, active = well fitted curve in the direction sought with a large enough effect in the repeat runs; inconclusive = weak or mixed curves; inactive = no such curve, though single readings can be large; an effect the other way counts as inactive or inconclusive.
Legend:
[1] = target: Luciferin 4-monooxygenase (Photinus pyralis) (UniProt P08659); assay: qHTS assay to identify small molecule inhibitors of firefly luciferase (AID 1224835); note: nearly all actives have a fitted effect of over 25% in size; note: potency is the fitted concentration of half-maximal effect
Chain of Luciferin 4-monooxygenase (Photinus pyralis) (P08659 whole entry, looked up): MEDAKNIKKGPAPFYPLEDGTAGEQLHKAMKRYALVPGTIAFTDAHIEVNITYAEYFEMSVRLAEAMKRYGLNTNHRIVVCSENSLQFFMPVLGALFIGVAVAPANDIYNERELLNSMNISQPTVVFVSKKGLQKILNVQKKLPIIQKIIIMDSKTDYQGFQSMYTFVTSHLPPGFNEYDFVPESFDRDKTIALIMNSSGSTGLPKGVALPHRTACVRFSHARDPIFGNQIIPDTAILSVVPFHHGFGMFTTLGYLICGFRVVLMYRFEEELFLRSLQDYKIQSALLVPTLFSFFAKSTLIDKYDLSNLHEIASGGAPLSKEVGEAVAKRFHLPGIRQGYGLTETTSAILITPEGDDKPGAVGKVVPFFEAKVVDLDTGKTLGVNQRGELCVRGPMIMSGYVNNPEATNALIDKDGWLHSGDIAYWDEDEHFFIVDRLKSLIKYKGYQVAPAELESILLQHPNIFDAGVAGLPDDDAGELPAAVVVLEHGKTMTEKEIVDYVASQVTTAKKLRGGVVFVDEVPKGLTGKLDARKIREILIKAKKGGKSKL
Summary of the method: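 Quantitative HTS format; KM concentrations of both substrates. Purified P. pyralis FLuc activity quantified from luminescence images.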

[2] = qHTS assay to identify small molecule agonists of the constitutive androstane receptor (CAR) signaling pathway - cell viability counter screen (AID 1224836); note: nearly all actives have a fitted effect of over 45% in size; note: potency is the fitted concentration of half-maximal effect
Summary of the method: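 Using CellTiter-Fluor, viability of HepG2 cells harbouring hCAR and CYP2B6-2.2kb was measured following 23 h incubation with a 15-concentration compound series plus PK11195 (0.75 uM final).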

[3] = qHTS assay to identify small molecule antagonists of the constitutive androstane receptor (CAR) signaling pathway - cell viability counter screen (AID 1224837); note: nearly all actives have a fitted effect of over 45% in size; note: potency is the fitted concentration of half-maximal effect
Summary of the method: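 HepG2 cells stably carrying hCAR and CYP2B6-2.2kb reporter, stimulated with 50 nM CITCO and compounds at 15 concentrations for 23 h at 37 C. Viability measured by CellTiter-Fluor fluorescence.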

[4] = target: Nuclear receptor subfamily 1 group I member 3 (Homo sapiens) (UniProt Q14994); assay: qHTS assay to identify small molecule antagonists of the constitutive androstane receptor (CAR) signaling pathway (AID 1224838); note: nearly all actives have a fitted effect of over 40% in size
Chain of Nuclear receptor subfamily 1 group I member 3 (Homo sapiens) (Q14994 whole entry, looked up): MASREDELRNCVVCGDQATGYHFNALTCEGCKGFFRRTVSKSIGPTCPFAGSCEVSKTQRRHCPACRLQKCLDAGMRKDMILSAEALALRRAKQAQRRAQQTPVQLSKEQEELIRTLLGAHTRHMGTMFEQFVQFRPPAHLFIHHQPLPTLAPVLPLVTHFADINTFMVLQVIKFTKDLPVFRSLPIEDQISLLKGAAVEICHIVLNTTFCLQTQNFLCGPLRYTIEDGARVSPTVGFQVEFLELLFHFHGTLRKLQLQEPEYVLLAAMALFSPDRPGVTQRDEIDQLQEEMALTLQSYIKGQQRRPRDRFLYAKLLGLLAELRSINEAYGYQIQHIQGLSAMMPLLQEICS
Summary of the method: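 HepG2 cells stably carrying hCAR and a CYP2B6-2.2kb luciferase reporter, seeded 4 hrs before compound (15 concentrations). Stimulated with 50 nM CITCO for 24 hr at 37 C. ONE-Glo luminescence read after 30 min at room temperature.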

[5] = target: Nuclear receptor subfamily 1 group I member 3 (Homo sapiens) (UniProt Q14994); assay: qHTS assay to identify small molecule agonists of the constitutive androstane receptor (CAR) signaling pathway (AID 1224839); note: nearly all actives have a fitted effect of over 15% in size; note: potency is the fitted concentration of half-maximal effect
Summary of the method: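 Double-stable HepG2 cells (hCAR, CYP2B6-2.2kb) seeded 4 h before compound addition. Exposure 24 h with 0.75 uM PK11195 final. Luciferase detected by ONE-Glo.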

[6] = qHTS assay to identify small molecule antagonists of the estrogen related receptor signaling pathway with the pleiotropic PPARgamma coactivator (PGC) from Tox21 10K library - cell viability counter screen (AID 1224840; active = well fitted cell-killing curve with a large enough effect in the repeat runs, not every such curve was filed as active; note: nearly all actives have a fitted effect of over 40% in size; note: potency is the fitted concentration of half-maximal effect)
Summary of the method: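 PGC/ERR cells (2,000/well) plated 6 h, then compound-treated for 17.5 h at 37 C. Viability measured by CellTiter-Fluor fluorescence after 30 min at 37 C, multiplexed with the pathway assay.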

[7] = target: Thyrotropin receptor (Homo sapiens) (UniProt P16473); assay: qHTS assay to identify small molecule agonists of the thyroid stimulating hormone receptor (TSHR) signaling pathway (AID 1224843; calls by dose curve; note: nearly all actives have a fitted effect of over 45% in size; note: potency is the fitted concentration of half-maximal effect)
Chain of Thyrotropin receptor (Homo sapiens) (P16473 whole entry, looked up): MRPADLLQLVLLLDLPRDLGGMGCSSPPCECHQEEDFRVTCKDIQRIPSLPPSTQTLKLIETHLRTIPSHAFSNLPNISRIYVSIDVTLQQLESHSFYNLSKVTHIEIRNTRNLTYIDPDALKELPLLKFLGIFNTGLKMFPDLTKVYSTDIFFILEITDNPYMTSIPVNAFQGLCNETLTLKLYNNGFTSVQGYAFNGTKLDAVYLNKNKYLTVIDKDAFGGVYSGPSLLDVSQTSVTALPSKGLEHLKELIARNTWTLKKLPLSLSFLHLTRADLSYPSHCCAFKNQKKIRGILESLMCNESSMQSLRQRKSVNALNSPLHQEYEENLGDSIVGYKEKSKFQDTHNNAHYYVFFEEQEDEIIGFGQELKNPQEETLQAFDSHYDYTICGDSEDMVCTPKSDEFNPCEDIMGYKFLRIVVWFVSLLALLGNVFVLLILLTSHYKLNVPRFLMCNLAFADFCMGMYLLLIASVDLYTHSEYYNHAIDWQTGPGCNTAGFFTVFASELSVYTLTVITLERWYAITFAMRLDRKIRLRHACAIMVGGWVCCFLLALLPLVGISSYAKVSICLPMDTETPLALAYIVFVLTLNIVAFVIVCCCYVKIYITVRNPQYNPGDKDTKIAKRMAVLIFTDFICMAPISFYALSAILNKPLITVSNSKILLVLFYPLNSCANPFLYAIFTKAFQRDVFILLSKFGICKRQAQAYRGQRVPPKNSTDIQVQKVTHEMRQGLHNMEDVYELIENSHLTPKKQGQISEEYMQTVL
Summary of the method: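 Cell line HEK293 with TSHR; density 800/well. Exposure 30 min RT. Readout HTRF cAMP (cAMP-d2/anti-cAMP-cryptate), 1 h RT before reading.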

[8] = qHTS assay to identify small molecule agonists of the hypoxia (HIF-1) signaling pathway - cell viability counter screen (AID 1224844; calls by dose curve; note: nearly all actives have a fitted effect of over 50% in size; note: potency is the fitted concentration of half-maximal effect)
Summary of the method: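 HRE-bla ME-180 cells, 2,000/well in 0.5% dialyzed FBS medium, treated 17 h at 37C with compounds. Viability read in the same wells as the bla reporter, by CellTiter-Glo luminescence after 30 min at room temperature.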

[9] = qHTS assay to identify small molecule agonists of H2AX (AID 1224845; active = well fitted activation curve with a large enough effect in the signal ratio in the repeat runs, not every such curve was filed as active; the % refers to the signal ratio; note: potency is the fitted concentration of half-maximal effect)
Summary of the method: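 Wild-type CHO-K1 cells plated overnight, then exposed 3 hr at 37C to compounds at 15 concentrations (0.76% DMSO). Lysed, then HTRF anti-pH2AX(S139)-cryptate/anti-H2AX-d2 detection after 24 hr at room temperature; emissions 665 and 620 nm.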

[10] = qHTS assay to identify small molecule agonists of the hypoxia (HIF-1) signaling pathway (AID 1224846; active = well fitted activation curve with a large enough effect in the signal ratio in the repeat runs, not every such curve was filed as active; the % refers to the signal ratio)
Summary of the method: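 HRE-bla ME-180 beta-lactamase reporter cells in medium with 0.5% dialyzed FBS, pre-incubated 5 h then exposed to compounds 17 h at 37C, 5% CO2; reporter induction read with CCF4-AM FRET substrate.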

[11] = qHTS assay to identify small molecule agonists of H2AX - cell viability counter screen (AID 1224847; calls by dose curve; note: nearly all actives have a fitted effect of over 30% in size; note: potency is the fitted concentration of half-maximal effect)
Summary of the method: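 Quantitative HTS viability measurement: CHO-K1 wild-type cells in serum (10% FBS) medium, short 3 hr drug exposure at 37C with 0.76% DMSO, CellTiter-Glo luminescent detection.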

[12] = qHTS RealTime-Glo MT Cell Viability Assay in HepG2 cells - 24 hour (AID 1224867); note: nearly all actives have a fitted effect of over 50% in size; note: potency is the fitted concentration of half-maximal effect
Summary of the method: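 Cell number in HepG2 cultures estimated from NanoLuc luminescence generated by metabolic reduction of a prosubstrate by living cells. The homogeneous, nonlytic format allowed repeated reads at 0, 8, 16, 24, 32 and 40 h of compound exposure.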

[13] = qHTS RealTime-Glo MT Cell Viability Assay in HEK293 cells - 32 hour (AID 1224868); note: nearly all actives have a fitted effect of over 50% in size; note: potency is the fitted concentration of half-maximal effect
Summary of the method: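 Homogeneous bioluminescent viability format in HEK293 cells (600 cells/well). Following 5 h at 37 C/5% CO2, 23 nL compound was pintooled; the signal was measured repeatedly during 40 h incubation.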

[14] = A CellTox Green Cytotoxicity Assay to monitor cytotoxicity in HEK293 cells - 0 hour (AID 1224869); note: nearly all actives have a fitted effect of over 50% in size
Summary of the method: (§1)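 HEK293 cells, 600/well, were preincubated 5 hours and then exposed to compounds at 37 C for up to 40 hours. A cell-impermeant cyanine dye staining dead-cell DNA was read by fluorescence at 0, 8, 16, 24, 32 and 40 h time points.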

[15] = A CellTox Green Cytotoxicity Assay to monitor cytotoxicity in HEK293 cells - 40 hour (AID 1224871); note: nearly all actives have a fitted effect of over 45% in size; note: potency is the fitted concentration of half-maximal effect
Summary of the method: as §1

[16] = qHTS RealTime-Glo MT Cell Viability Assay in HepG2 cells - 40 hour (AID 1224870); note: nearly all actives have a fitted effect of over 50% in size; note: potency is the fitted concentration of half-maximal effect
Summary of the method: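 HepG2 cells mixed with RealTime-Glo MT reagents (NanoLuc plus cell-permeant prosubstrate) were seeded at 600 cells/well, incubated 5 h at 37 C/5% CO2, then pinned with compounds in DMSO; nonlytic luminescence tracked viability during 40 h treatment.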

[17] = qHTS assay to identify small molecule antagonists of the estrogen related receptor signaling pathway with the pleiotropic PPARgamma coactivator (PGC) from Tox21 10K library (AID 1224841; call rule not given here; note: potency is the fitted concentration of half-maximal effect)
Summary of the method: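 PGC/ERR cell line, 2,000 cells/well, pre-incubated 6 hours at 37 C, then exposed to compounds for 18 hours at 37 C; luciferase read with One-Glo luminescence after 30 min at room temperature.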

[18] = qHTS assay to identify small molecule agonists of the estrogen related receptor signaling pathway with the pleiotropic PPARgamma coactivator (PGC) from Tox21 10K library (AID 1224842); note: nearly all actives have a fitted effect of over 15% in size
Summary of the method: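 PGC/ERR reporter cells (NTP line) were seeded 2,000 per well, rested 6 h at 37 C/5% CO2, then pin-dosed with compounds in DMSO for 18 h at 37 C; luciferase read by One-Glo luminescence after 30 min at room temperature.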

[19] = qHTS assay to identify small molecule antagonists of the estrogen related receptor (ERR) signaling pathway from Tox21 library (AID 1224848); note: nearly all actives have a fitted effect of over 50% in size; note: potency is the fitted concentration of half-maximal effect
Summary of the method: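 Screening used an ERR reporter line supplied by NTP, exposed for 18 h at 37 C to library compounds delivered in DMSO. Signal was luciferase luminescence developed with ONE-Glo at room temperature for 30 min.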

[20] = qHTS assay to identify small molecule agonists of the estrogen related receptor (ERR) signaling pathway from Tox21 library (AID 1224849; calls by dose curve; note: nearly all actives have a fitted effect of over 15% in size); settings: ERR reporter cell line, ONE-Glo luciferase, 18 h; at 92.4 µM (top of the series) unless noted
Summary of the method: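 ERR reporter cells (NTP line) pre-incubated 6 hours at 37 C, then exposed to compounds for 18 hours at 37 C. ONE-Glo luciferase luminescence was read after 30 minutes at room temperature.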

Structure (SMILES)	Potency [1]	Potency [2]	Potency [3]	Potency [4]	Potency [5]	Potency [6]	Potency [7]	Potency [8]	Potency [9]	outcome [10]	Potency [11]	Potency [12]	Potency [13]	Potency [14]	Potency [15]	Potency [16]	Potency [17]	Potency [18]	Potency [19]	activity change, positive = activation [20]
Cn1[nH]nnc1=S	22.4 µM (active)	inactive	inactive	inactive	inactive	inactive	inactive	inactive	inactive	inactive	inactive	inactive	inactive	inactive	inactive					
Fc1ccc(Oc2ccnc3cc(Cl)cc(Cl)c23)cc1	35.6 µM (active)	inactive	inactive	inactive	27.3 µM (active)	inactive			inactive			inactive	11 µM (active)	inactive	inactive	inactive				
Clc1ccc(-c2ccc(Cl)c(Cl)c2Cl)c(Cl)c1Cl	inactive	inactive	inactive	inactive		inactive	inactive		inactive			inactive		inactive	inactive	inactive	inactive	inactive	inactive	6.41% (inactive)
CCN(CC)c1c([N+](=O)[O-])cc(C(F)(F)F)c(N)c1[N+](=O)[O-]	inactive	inactive	inactive	inactive	48.6 µM (active)		13.7 µM (active)	inactive		inactive	113 µM (active)		19.5 µM (active)	inactive		inactive				
CCCN(CCC)c1c([N+](=O)[O-])cc(S(N)(=O)=O)cc1[N+](=O)[O-]	inactive	65.2 µM (active)	65.2 µM (active)		16.4 µM (active)	36.7 µM (active)	5.18 µM (active)	37 µM (active)	101 µM (active)		89.8 µM (active)	43.6 µM (active)	18.5 µM (active)	inactive	39.7 µM (active)	49 µM (active)	65.2 µM (active)	inactive	48.6 µM (active)	-56.8% (inactive)
Oc1ccc(C(=C(Cl)Cl)c2ccc(O)cc2)cc1	inactive	inactive	inactive	inactive	48.5 µM (active)				inactive			inactive	43.6 µM (active)	inactive	inactive	inactive		inactive	34.3 µM (active)	-44.3% (inactive)
CCOC(=O)C1(c2ccccc2)CCN(CCC(C#N)(c2ccccc2)c2ccccc2)CC1	inactive	inactive	inactive	inactive		inactive	inactive	inactive	inactive		inactive	inactive	inactive	inactive		inactive				
CCCCCCCCCCCCCCCC[N+](C)(C)C	inactive	54.5 µM (active)	54.5 µM (active)	inactive	inactive	inactive and 61.1 µM (active)		inactive	inactive		54.6 µM (active) and 101 µM (active) and 49.2 µM (active)	inactive and 49 µM (active) and 23.9 µM (active)	9.42 µM (active) and 21.9 µM (active) and 8.49 µM (active)	inactive	23.7 µM (active) and 43.6 µM (active) and 23.9 µM (active)					

From PubChem BioAssay (Tox21)
